From PubChem BioAssay (NCATS)
Inconclusive results are not listed. The source made the active and inactive calls. Unless noted, the call rests on the fitted dose curve; in most records, active means well fitted curve in the direction sought with a large enough effect; inconclusive means small, poorly fitted or top-dose-only effect, or another doubt; inactive means no such curve, though single readings can be large; an effect the other way counts as inactive or inconclusive.

Key:
[1] = AP1 Signaling Pathway (AID 357; active means well fitted curve in either direction with a large enough effect, not every such curve was filed as active;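 further: ME-180 reporter cells stimulated with EGF at its EC50 level; on the % scale 0 is the no-effect control and ±100 the full control effect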); conditions: ME-180 AP-1-bla reporter, EGF-induced, beta-lactamase ratio, 5 h; at 17.2 µM (top of the series) unless noted
Procedure, shortened: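 Modulation of EGF-driven AP-1 transcription was assessed with a beta-lactamase reporter in ME-180 cells. Compound and EC50 EGF were co-incubated 5 hours at 37 °C before 2.5-hour CCF4 loading at room temperature and dual-emission reading.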

[2] = biological target: Cytochrome P450 1A2 (Homo sapiens) (UniProt P05177); assay: p450-cyp1a2 (AID 410; calls by dose curve; further: potency means the concentration at half of the fitted maximal effect;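 on activity change, negative = inhibition: -100% = full effect of reference inhibitor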)
Cytochrome P450 1A2 (Homo sapiens), sequence (P05177 whole entry, looked up): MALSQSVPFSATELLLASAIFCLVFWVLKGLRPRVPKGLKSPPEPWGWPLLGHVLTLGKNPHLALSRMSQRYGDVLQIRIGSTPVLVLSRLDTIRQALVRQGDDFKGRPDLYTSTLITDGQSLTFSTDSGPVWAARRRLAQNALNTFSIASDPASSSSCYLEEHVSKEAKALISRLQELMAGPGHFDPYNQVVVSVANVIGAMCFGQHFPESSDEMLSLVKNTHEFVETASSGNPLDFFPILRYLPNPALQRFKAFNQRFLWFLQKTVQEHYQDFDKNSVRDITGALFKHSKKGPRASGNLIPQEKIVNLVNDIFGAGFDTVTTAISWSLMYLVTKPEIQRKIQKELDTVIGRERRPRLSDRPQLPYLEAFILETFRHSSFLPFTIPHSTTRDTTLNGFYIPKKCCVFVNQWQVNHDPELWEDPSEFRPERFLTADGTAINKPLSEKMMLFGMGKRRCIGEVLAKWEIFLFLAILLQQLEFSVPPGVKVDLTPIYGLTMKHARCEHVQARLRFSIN
Procedure, shortened: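 Luminescent readout of luciferin formed from Luciferin-ME by human CYP1A2; data normalized against complete inhibition by 57 uM furafylline. Enzyme 20nM, substrate 100uM at Km, 100mM KPO4 buffer, 60 min reaction at room temperature.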

[3] = biological target: Glucocorticoid receptor (Homo sapiens) (UniProt P04150); assay: GR-GFP Redistribution (AID 450;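 active means compounds whose dose series gives a full or clear partial fitted curve of increased nuclear translocation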; further: potency means the concentration at half of the fitted maximal effect)
Glucocorticoid receptor (Homo sapiens), sequence (P04150 whole entry, looked up, the tested form may be a part): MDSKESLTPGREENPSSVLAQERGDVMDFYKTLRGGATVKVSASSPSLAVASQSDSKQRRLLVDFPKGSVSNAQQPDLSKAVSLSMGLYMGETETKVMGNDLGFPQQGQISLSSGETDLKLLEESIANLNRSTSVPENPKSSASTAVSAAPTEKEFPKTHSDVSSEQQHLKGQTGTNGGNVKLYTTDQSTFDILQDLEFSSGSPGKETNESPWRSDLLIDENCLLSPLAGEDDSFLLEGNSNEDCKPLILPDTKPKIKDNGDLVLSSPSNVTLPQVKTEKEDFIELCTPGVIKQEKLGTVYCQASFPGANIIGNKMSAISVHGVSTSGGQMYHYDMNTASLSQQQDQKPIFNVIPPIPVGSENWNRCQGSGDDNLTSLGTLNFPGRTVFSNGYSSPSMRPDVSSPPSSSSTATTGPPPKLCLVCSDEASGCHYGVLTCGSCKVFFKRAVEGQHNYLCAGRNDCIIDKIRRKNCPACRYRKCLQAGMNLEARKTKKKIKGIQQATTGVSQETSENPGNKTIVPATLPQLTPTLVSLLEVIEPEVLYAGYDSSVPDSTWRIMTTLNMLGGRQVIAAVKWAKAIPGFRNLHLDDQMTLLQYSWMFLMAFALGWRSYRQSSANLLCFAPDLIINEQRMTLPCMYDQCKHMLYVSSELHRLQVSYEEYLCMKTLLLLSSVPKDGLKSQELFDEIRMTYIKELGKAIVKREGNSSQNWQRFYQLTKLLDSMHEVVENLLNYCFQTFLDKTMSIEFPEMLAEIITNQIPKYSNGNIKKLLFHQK

[4] = biological target: Glucocorticoid receptor (Homo sapiens) (UniProt P04150); assay: GR-EFC Redistribution (AID 451; calls by dose curve; further: potency means the concentration at half of the fitted maximal effect); conditions: CHO-K1 GR-EFC translocation, beta-gal luminescence, 2 h
Procedure, shortened: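 CHO-K1 cells stably expressing nuclear-localized β-gal enzyme acceptor and GR fused C-terminally to the enzyme donor fragment; ligand-driven nuclear translocation restores β-gal by complementation. Compounds titrated up to 46 uM final, 2 h at 37 °C; luminescence read.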

[5] = biological target: 3',5'-cyclic-AMP phosphodiesterase 4B (Homo sapiens) (UniProt Q07343); assay: qHTS Assay for Inhibitors of PDE-IV (AID 607; active means well fitted activation curve with a large enough effect in the main read-out, with a control signal flat, not every such curve was filed as active; further: % of control where 0% means no effect)
3',5'-cyclic-AMP phosphodiesterase 4B (Homo sapiens), sequence (Q07343 whole entry, looked up): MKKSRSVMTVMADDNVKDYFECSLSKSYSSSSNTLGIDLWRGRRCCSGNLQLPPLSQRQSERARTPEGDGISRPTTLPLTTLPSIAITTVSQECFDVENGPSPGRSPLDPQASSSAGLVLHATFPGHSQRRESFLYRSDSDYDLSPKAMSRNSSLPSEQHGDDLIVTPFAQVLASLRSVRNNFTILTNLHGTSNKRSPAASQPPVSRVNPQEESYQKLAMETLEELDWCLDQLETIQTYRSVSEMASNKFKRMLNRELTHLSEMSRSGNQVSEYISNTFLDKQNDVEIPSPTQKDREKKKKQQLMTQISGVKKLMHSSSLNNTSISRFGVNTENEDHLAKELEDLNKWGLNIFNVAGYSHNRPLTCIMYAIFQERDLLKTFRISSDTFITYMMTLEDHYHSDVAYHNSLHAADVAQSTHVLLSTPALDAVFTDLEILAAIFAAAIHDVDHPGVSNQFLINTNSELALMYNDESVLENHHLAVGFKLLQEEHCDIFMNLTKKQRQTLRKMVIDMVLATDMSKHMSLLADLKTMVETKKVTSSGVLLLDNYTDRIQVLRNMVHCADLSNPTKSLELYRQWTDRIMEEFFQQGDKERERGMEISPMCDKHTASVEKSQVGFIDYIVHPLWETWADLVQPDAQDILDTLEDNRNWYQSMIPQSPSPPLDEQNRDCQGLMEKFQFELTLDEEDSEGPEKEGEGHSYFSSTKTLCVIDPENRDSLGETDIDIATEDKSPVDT
Procedure, shortened: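 Live HEK293 cells with a modified cyclic nucleotide-gated (CNG) channel report intracellular cAMP via membrane-potential dye fluorescence (ex 535/em 590 nm). Endogenous PDE-IV was targeted. Compounds were tested at up to 22.9 uM final; RO 20-1724 100 uM served as control.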

[6] = biological target: Cytochrome P450 3A4 (Homo sapiens) (UniProt P08684); assay: qHTS Assay for Activators of Cytochrome P450 3A4 (AID 885); further: nearly all actives have a fitted effect of over 65% in size
Cytochrome P450 3A4 (Homo sapiens), sequence (P08684 whole entry, looked up): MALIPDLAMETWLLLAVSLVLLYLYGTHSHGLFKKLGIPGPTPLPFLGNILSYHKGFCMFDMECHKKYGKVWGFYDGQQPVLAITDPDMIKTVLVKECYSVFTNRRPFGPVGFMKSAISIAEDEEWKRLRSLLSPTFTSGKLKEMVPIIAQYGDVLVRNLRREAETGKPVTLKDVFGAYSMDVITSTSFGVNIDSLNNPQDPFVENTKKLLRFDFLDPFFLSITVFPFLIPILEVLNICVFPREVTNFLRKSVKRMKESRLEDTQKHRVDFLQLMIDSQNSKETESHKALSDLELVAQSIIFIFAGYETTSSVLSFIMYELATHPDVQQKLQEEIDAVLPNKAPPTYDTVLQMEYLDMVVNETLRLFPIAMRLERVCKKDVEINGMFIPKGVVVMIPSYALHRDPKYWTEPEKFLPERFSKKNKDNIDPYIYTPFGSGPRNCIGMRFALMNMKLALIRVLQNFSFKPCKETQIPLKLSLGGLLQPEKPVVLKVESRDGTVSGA
Procedure, shortened: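 Quantitative HTS format: compounds preincubated with 20nM human CYP3A4 and Luciferin-PPXE substrate at KM, reaction started by NADPH regeneration, stopped after 60 min, luciferase luminescence read 20 min later.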

[7] = biological target: Cytochrome P450 2D6 (Homo sapiens) (UniProt P10635); assay: qHTS Assay for Inhibitors and Substrates of Cytochrome P450 2D6 (AID 891);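 further: luciferin methyl ether substrate demethylated by CYP2D6 with NADPH regeneration; on the % scale 0 is the no-effect control and ±100 the full control effect; nearly all actives have a fitted effect of over 60% in size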
Procedure, shortened: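 Human CYP2D6 (5 nM) with 30 uM Luciferin-ME EGE (at Km) in 100 mM KPO4, compound preincubated 10 min, then NADPH regeneration system for 60 min at room temperature. Luciferin read by luminescence; normalized to 1.43 uM quinidine.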

[8] = biological target: Ubiquitin carboxyl-terminal hydrolase 1 (Homo sapiens) (UniProt O94782); assay: Inhibitors of USP1/UAF1: Pilot qHTS (AID 504865); further: potency means the concentration at half of the fitted maximal effect; nearly all actives have a fitted effect of over 35% in size
Procedure, shortened: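 Kinetic fluorescence assay: 1nM USP1/UAF1, 15 min compound preincubation, then 150nM Ub-Rho; 480/540 nm.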

[9] = Stat Signaling Pathway (AID 446; active means well fitted curve in either direction with a large enough effect, not every such curve was filed as active;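 further: ME-180 cervical cancer cells given 40 pM IL-6 alongside compound; SIE-controlled beta-lactamase reporter measured as 460/530 nm FRET emission ratio; on the % scale 0 is the no-effect control and ±100 the full control effect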); conditions: ME-180 SIE beta-lactamase reporter, IL-6 stimulated, 5 h; at 17.2 µM (top of the series) unless noted
Procedure, shortened: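 IL-6/STAT signaling read in ME-180 cells via an SIE beta-lactamase reporter. Stimulus was 40 pM IL-6 (its AC50) for 5 hrs, so both activation and inhibition register.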

[10] = biological target: Mitogen-activated protein kinase 10 (Mus musculus) (UniProt Q61831); assay: JNK3 AlphaScreen Assay (AID 530; active means well fitted curve in either direction with a large enough effect, not every such curve was filed as active;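 further: kinase came from lysate of stimulated human HepG2 cells; signal reports phosphorylation of biotinylated GST-cJun 1-79 at Ser73 with 10 µM ATP; on the % scale 0 is the no-effect control and ±100 the full control effect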)
Procedure, shortened: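 Inhibitors reduce antibody binding to phosphorylated biotin-cJun, lowering AlphaScreen luminescence. Lysates from HepG2 cells pre-activated by IL-1beta plus TNF-alpha supplied JNK3; compounds were titrated.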

[11] = qHTS Assay for Identification of Small Molecule Agonists for Hypoxia Response Element Signaling Pathway (AID 914; active means well fitted activation curve with a large enough effect in the signal ratio, with a control signal flat, not every such curve was filed as active; the % refers to the signal ratio; further: % of control where 0% means no effect); conditions: ME-180 (cervical carcinoma) HRE-bla reporter, beta-lactamase ratio, CoCl2, 17 h; activation: stronger effect = higher value
Procedure, shortened: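 qHTS titration; ME-180 HRE-bla cells; EC50 CoCl2 co-treatment, 17 h at 37 degrees Celsius; CCF4 dye, ex 405nm, em 460nm and 530nm; %Activity from ratio; AC50.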

[12] = biological target: Guanine nucleotide-binding protein G(i) subunit alpha-1 (Homo sapiens) (UniProt P63096); assay: qHTS Assay for Inhibitors of RGS12 GoLoco Motif Activity (Green Fluorophore) (AID 879);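 further: 0% = labeled peptide with Gαi1 and full inhibition = labeled peptide alone without protein; negative values mean loss of peptide binding seen as reduced polarization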
Guanine nucleotide-binding protein G(i) subunit alpha-1 (Homo sapiens), sequence (P63096 whole entry, looked up): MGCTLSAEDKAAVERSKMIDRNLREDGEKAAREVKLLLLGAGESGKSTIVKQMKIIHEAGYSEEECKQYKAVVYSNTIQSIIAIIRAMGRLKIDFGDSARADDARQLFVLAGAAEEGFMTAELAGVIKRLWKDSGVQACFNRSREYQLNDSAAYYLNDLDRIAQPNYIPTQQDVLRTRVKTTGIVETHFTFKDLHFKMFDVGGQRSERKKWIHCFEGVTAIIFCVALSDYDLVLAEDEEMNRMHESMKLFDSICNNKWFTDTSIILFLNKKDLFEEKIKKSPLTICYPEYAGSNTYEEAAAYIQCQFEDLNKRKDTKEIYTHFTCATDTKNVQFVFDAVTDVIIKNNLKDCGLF
Procedure, shortened: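 Fluorescence polarization assay: 50 nM Gαi1 with 10 nM FITC-labeled RGS12 GoLoco peptide in 10 mM Tris pH 7.5, 150 mM NaCl, 0.1 mM GDP, 0.05% NP40, 10 min at room temperature with compound.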

[13] = biological target: Cytochrome P450 2C19 (Homo sapiens) (UniProt P33261); assay: qHTS Assay for Inhibitors and Substrates of Cytochrome P450 2C19 (AID 899); further: nearly all actives have a fitted effect of over 60% in size
Procedure, shortened: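 Human CYP2C19 (5nM) with Luciferin-H EGE at 10uM (its KM) in 50mM KPO4 was preincubated with compound for 10 min at 37C. NADPH regeneration started a 60 min 37C reaction. Luciferin was read by luminescence, normalized to 57uM ketoconazole.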

[14] = qHTS Assay for Identification of Small Molecule Agonists for Thrombopoietin (TPO) Signaling Pathway (AID 917); further: on the % scale 0 is the no-effect control and ±100 the full control effect
Procedure, shortened: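 We measured Glycoprotein IIb promoter–luciferase output in IL-3-starved Ba/F3 murine cells expressing the human TPO receptor after 24 hrs at 37 C with compounds and 26 pM TPO.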

[15] = biological target: Pyruvate kinase (Leishmania mexicana) (UniProt Q27686); assay: qHTS Validation Assay for Inhibitors of Leishmania Mexicana Pyruvate Kinase (AID 945);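 further: 0% = DMSO only neutral control wells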
Pyruvate kinase (Leishmania mexicana), sequence (Q27686 2-499 E452W): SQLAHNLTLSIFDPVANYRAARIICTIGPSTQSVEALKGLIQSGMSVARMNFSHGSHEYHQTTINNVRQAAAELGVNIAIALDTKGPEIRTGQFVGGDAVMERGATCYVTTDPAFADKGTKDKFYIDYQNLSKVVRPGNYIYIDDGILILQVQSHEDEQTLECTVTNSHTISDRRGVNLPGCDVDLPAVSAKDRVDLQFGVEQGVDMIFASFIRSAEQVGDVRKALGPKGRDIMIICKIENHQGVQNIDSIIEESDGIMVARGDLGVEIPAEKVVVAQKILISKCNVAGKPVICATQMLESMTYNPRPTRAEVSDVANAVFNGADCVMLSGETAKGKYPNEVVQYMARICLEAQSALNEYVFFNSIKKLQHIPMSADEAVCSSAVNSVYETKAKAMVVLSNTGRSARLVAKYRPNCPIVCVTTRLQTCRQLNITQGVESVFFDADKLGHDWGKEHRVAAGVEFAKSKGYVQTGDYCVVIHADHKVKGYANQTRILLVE
Procedure, shortened: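 Read-out: luminescence from PKLight stop/detection reagent, data normalized to DMSO. Reaction: 0.2 nM E451W LmPYK, 0.5 mM PEP, 0.1 mM ADP, pH 7.2, 1 h room temperature.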

[16] = biological target: Pyruvate kinase PKM (Homo sapiens) (UniProt P14618); assay: qHTS Assay for Activators of Human Muscle Pyruvate Kinase (AID 954; active means well fitted curve in the direction sought with a large enough effect, not every such curve was filed as active;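 further: 0% = uninhibited enzyme and -100% = no enzyme or full thiadiazolimine inhibition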)
Pyruvate kinase PKM (Homo sapiens), sequence (P14618 whole entry, looked up): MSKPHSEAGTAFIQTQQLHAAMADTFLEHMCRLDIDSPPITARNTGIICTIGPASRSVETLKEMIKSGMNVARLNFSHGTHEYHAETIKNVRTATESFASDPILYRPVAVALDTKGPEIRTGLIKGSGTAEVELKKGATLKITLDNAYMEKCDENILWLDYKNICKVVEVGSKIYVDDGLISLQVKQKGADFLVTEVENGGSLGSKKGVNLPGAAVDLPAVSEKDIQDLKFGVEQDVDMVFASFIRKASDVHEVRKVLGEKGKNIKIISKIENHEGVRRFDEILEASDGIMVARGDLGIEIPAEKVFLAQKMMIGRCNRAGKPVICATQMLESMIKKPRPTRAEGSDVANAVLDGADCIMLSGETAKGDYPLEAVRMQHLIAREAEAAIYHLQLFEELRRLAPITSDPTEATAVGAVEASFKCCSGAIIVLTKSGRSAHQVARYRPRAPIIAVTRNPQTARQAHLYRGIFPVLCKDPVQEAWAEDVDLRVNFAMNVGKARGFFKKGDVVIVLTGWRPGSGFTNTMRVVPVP
Procedure, shortened: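 Enzyme was run at intermediate activity so both inhibitors and activators could be detected. ATP formed from ADP and PEP by 0.1 nM human PKM2 during a 1 h room-temperature incubation was quantified by coupled luciferase luminescence.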

[17] = biological target: Alpha-galactosidase A (Homo sapiens) (UniProt P06280); assay: Counterscreen for Glucocerebrosidase Inhibitors: qHTS Assay for Human alpha-Galactosidase at pH 4.5 (AID 992); further: 0% is about no effect
Alpha-galactosidase A (Homo sapiens), sequence (P06280 whole entry, looked up): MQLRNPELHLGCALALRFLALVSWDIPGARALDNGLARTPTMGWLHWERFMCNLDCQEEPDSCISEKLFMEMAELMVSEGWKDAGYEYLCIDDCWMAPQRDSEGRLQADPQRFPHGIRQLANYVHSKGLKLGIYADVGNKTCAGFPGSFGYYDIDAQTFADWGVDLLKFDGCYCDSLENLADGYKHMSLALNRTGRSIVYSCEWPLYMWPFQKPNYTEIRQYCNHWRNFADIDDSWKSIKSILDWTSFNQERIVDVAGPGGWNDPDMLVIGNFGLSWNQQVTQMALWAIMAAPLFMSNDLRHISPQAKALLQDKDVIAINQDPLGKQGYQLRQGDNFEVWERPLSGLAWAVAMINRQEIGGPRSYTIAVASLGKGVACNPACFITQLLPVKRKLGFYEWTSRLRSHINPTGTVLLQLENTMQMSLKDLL
Procedure, shortened: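 Read-out is 4-methylumbelliferone fluorescence (365 nm excitation, 440 nm emission) after a pH 10 NaOH/glycine stop. Reactions held 2 nM enzyme and 80 uM substrate at pH 4.5 for 20 min at room temperature.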

[18] = NFAT Signaling Pathway (AID 444; active means well fitted curve in either direction with a large enough effect, not every such curve was filed as active); conditions: Jurkat NFAT-bla M1, carbachol, beta-lactamase ratio, 5 h; at 17.2 µM (top of the series) unless noted
Procedure, shortened: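 Jurkat cells carrying an NFAT-driven β-lactamase reporter and co-transfected muscarinic M1 receptor were treated with compound plus carbachol (1 uM final, an EC50 level) for 5 h at 37 °C. CCF4 loading followed for 1 h at RT; 460/530 nm ratio gave %activity.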

[19] = biological target: Cytochrome P450 3A4 (Homo sapiens) (UniProt P08684); assay: qHTS Assay for Inhibitors and Substrates of Cytochrome P450 3A4 (AID 884); further: on the % scale 0 is the no-effect control and ±100 the full control effect; nearly all actives have a fitted effect of over 50% in size
Procedure, shortened: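 20 nM human CYP3A4 with 25 uM Luciferin-PPXE (at KM) in 200 mM KPO4, preincubated 10 min with compound; NADPH regeneration started a 60 min RT reaction. Luciferin detected by luminescence, normalized to 57 uM ketoconazole as full inhibition.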

[20] = qHTS Assay for Identification of Small Molecule Antagonists for NFkB Signaling Pathway (AID 895; active means well fitted inhibition curve with a large enough effect in the signal ratio, with a control signal flat, not every such curve was filed as active; the % refers to the signal ratio; further: on the % scale 0 is the no-effect control and ±100 the full control effect)
Procedure, shortened: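 NFkB-bla ME-180 cervical carcinoma cells with beta-lactamase reporter under NFkB response element; compounds added, then TNF alpha at 10 pM final (EC50), 5 h at 37 C. LiveBLAzer substrate 2 h, room temperature; emission 460/530 nm at 405 nm excitation.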

[21] = biological target: Muscarinic acetylcholine receptor M1 (Rattus norvegicus) (UniProt P08482); assay: qHTS Assay for Antagonists of Acetylcholine Muscarinic M1 Receptor: Measurement of IP-One Response (AID 944); further: nearly all actives have a fitted effect of over 75% in size
Muscarinic acetylcholine receptor M1 (Rattus norvegicus), sequence (P08482 whole entry, looked up): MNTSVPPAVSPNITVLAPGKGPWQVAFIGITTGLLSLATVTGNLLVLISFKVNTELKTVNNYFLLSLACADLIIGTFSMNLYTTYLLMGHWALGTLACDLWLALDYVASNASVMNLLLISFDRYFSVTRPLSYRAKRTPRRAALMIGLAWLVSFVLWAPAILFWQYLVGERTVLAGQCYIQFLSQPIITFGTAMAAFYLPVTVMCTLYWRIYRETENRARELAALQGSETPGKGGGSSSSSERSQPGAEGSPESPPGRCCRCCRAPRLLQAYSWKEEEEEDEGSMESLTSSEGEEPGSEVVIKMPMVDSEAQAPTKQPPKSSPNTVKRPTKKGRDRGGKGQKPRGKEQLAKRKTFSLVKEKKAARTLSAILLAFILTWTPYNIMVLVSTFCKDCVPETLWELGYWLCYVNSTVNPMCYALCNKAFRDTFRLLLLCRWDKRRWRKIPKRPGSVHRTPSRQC
Procedure, shortened: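 M1-CHO (rat), 2000 cells/well, overnight recovery; cpd 10 min; carbachol EC80 (200 nM), 30 min, HEPES buffer + 50 mM LiCl pH 7.4; IP-One HTRF, Ex 337, Em 620/665 nm.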

[22] = biological target: alpha-glucosidase (Oryza sativa, rice) (UniProt Q653V4); assay: Counterscreen for Glucocerebrosidase Inhibitors: qHTS Assay for Rice alpha-Glucosidase at pH 5.0 (AID 997);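 further: 0% = full activity with enzyme and -100% = basal without enzyme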
Procedure, shortened: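 Rice alpha-glucosidase (4 nM final) with 400 uM 4-methylumbelliferyl-alpha-D-glucopyranoside in citrate buffer pH 5.0, 20 min at room temperature, stopped at pH 10; fluorescence 365/440 nm, compounds 0.7 nM–77 uM, AC50 from Hill fits.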

COc1cccc2c1C(=O)c1c(O)c3c(c(O)c1C2=O)C[C@](O)(C(C)=O)C[C@H]3O[C@@H]1C[C@H](N)[C@H](O)[C@H](C)O1
inactive: Potency [2] | Potency [3] > 20.6 µM | Potency [4] > 20.6 µM | Potency [5] | Potency [6] | Potency [7]
active: activity change, negative = inhibition [1] -116% | Potency [8] 31.6 µM

Cc1cc(-c2cc(C)c(O)c(C(C)(C)C)c2)cc(C(C)(C)C)c1O
active: Potency [2] 0.631 µM
inactive: activity change, negative = inhibition [1] -0.717% [at 7.69 µM] | activity, negative = inhibition [9] 14.1% [at 7.69 µM] | Potency [3] > 46 µM | Potency [4] > 9.22 µM | activity change, negative = inhibition [10] -3.71% [at 11.4 µM] | Potency [5] | activation [11] -9.94%

COc1cc2nc(N3CCN(C(=O)[C@H]4COc5ccccc5O4)CC3)nc(N)c2cc1OC
inactive: activity change, negative = inhibition [1] -28.6% [at 38 µM] | Potency [2] | activity, negative = inhibition [9] -8.72% [at 38 µM] | Potency [10] | Potency [5] | outcome [12] | outcome [13] | Potency [14] | Potency [15] | outcome [16] | outcome [17]

Clc1ccccc1-c1nnc2sc(-c3ccco3)nn12
inactive: activity change, negative = inhibition [1] -8.96% | activity change, negative = inhibition [18] 6.46% | activity, negative = inhibition [9] 0.557%

C/C=C1\C(=O)C[C@@H]2[C@@H]3CCC4=CC(=O)CC[C@@]4(C)[C@H]3CC[C@@]12C
inactive: activity change, negative = inhibition [1] 13.9% [at 38 µM] | Potency [2] | activity, negative = inhibition [9] 7.49% [at 38 µM] | Potency [5] | outcome [12] | Potency [19] | Potency [20] | Potency [21] | Potency [15] | outcome [16] | outcome [17]

CCCCCCCCCCCCCCCCCCNC(=O)OC[C@@H](COP(=O)([O-])OCC[n+]1ccsc1)OC
inactive: activity change, negative = inhibition [1] 1.14% [at 38 µM] | Potency [2] | activity, negative = inhibition [9] -15% [at 38 µM] | Potency [3] > 46 µM | Potency [4] > 46 µM | Potency [10] | Potency [5] | outcome [12] | Potency [14] | Potency [21] | Potency [15] | outcome [16] | outcome [17] | outcome [22]
